Potency and outcome data for 3 molecules are collected here from PubChem BioAssay (NCATS).

Experiment [1] has as its target Tyrosyl-DNA phosphodiesterase 1 (Homo sapiens) (UniProt Q9NUW8). The experiment can be described thus: Confirmation Assay for Inhibitors of Tyrosyl-DNA Phosphodiesterase (TDP1) (AID 489007). Also: potency is read from the fitted curve at half-maximal effect; nearly all actives have a fitted effect of over 40% in size. The settings on record: recombinant human TDP1 enzymatic activity, dose-response. An outline of the steps: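 Recombinant E. coli-expressed Tdp1 (1 nM final) was preincubated with compounds 15 min at room temperature, then reacted 5 min with 15 nM 5'-biotin/3'-phosphotyrosine-FITC DNA substrate; cleavage read as loss of AlphaScreen signal (10 ug/ml beads, 10 min).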

A short description of experiment [2]: qHTS for differential inhibitors of proliferation of Plasmodium falciparum line GB4 (AID 1816).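 Also: potency is read from the fitted curve at half-maximal effect; parasite growth measured after 72 h incubation.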 The settings on record: Potency: Plasmodium falciparum GB4 proliferation inhibition; series mostly up to 28.7 µM. For orientation: In qHTS, concentration-response curves come from the screen itself.
A short description of experiment [3]: qHTS for differential inhibitors of proliferation of Plasmodium falciparum line 3D7 (AID 1876). Also: potency is read from the fitted curve at half-maximal effect. The settings on record: P. falciparum 3D7 proliferation inhibition; series mostly up to 28.7 µM.
A short description of experiment [4]: qHTS for differential inhibitors of proliferation of Plasmodium falciparum line W2 (AID 1883).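 Also: potency is read from the fitted curve at half-maximal effect; parasites grown with compound for 72 h before lysis and staining.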 The settings on record: Potency: Plasmodium falciparum W2 proliferation inhibition; series mostly up to 28.7 µM.
Experiment [5] is described as follows: qHTS for differential inhibitors of proliferation of Plasmodium falciparum line HB3 (AID 1886).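 Also: potency is read from the fitted curve at half-maximal effect; parasites grown with compound for 72 h before SYBR Green readout.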 The settings on record: Potency: Plasmodium falciparum HB3 proliferation inhibition; series mostly up to 28.7 µM.
Experiment [6] is described as follows: Quantitative high throughput screen for delayed death inhibitors of the malarial parasite plastid, 96 hour incubation (AID 488745). Also: potency is read from the fitted curve at half-maximal effect; nearly all actives have a fitted effect of over 70% in size. The settings on record: Plasmodium falciparum growth; series mostly up to 28.7 µM. In outline:
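P. falciparum carrying an integrated firefly luciferase reporter, grown in erythrocytes (2% hematocrit, 0.1% parasitemia final) in RPMI 1640/0.5% Albumax, was exposed to compound for 96 h (two generations) at 37 C, 5% CO2. Luminescence decrease indicated growth inhibition.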

The target of experiment [7] is Thyrotropin receptor (Homo sapiens) (UniProt P16473). Kind of experiment: qHTS Assay for Antagonists of the Thyroid Stimulating Hormone Receptor (AID 488980). The settings on record: TSHR-expressing cells, cAMP antagonist read-out; series mostly up to 57.5 µM. In outline: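 Inhibition of TSH-stimulated cAMP accumulation was quantified by homogeneous time-resolved FRET in TSHR-transfected HEK293 cells. Agonist: TSH, 4 nM final (EC80).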

A short description of experiment [8]: qHTS Assay for Identification of Small Molecule Agonists for Thrombopoietin (TPO) Signaling Pathway (AID 917). The settings on record: TPO signaling pathway reporter cells, agonist qHTS, stimulated with TPO at its EC50; series mostly up to 38.5 µM. In outline: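 IL-3-dependent murine pro-B Ba/F3 cells, stably transfected with human TPO receptor and GpIIb-promoter luciferase, are incubated 24 hrs at 37 C with test compound and 26 pM TPO; luciferase signal is read after 10 min at room temperature.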

For experiment [9], the target named is Muscarinic acetylcholine receptor M1 (Rattus norvegicus) (UniProt P08482). The experiment can be described thus: qHTS Assay for Antagonists of Acetylcholine Muscarinic M1 Receptor: Kinetic Measurement of Intracellular Calcium Response (AID 943).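 Also: Fluo-4 calcium signal as peak divided by basal fluorescence over 4 min; nearly all actives have a fitted effect of over 75% in size.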 As to conditions: M1-expressing cells, kinetic intracellular calcium fluorescence; series mostly up to 35.3 µM. An outline of the steps:
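CHO cells stably expressing rat M1 were loaded with no-wash Fluo-4 dye for 1 h at 37C, pre-incubated 10 min with compound, then challenged with EC80 carbachol (100 nM final); kinetic calcium read 4 min, peak/basal ratio.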

In experiment [10] the target is Endonuclease 4 (Escherichia coli (strain K12)) (UniProt P0A6C1). The experiment can be described thus: Counterscreen for APE1 Inhibitors: qHTS Validation Assay for Inhibitors of Endonuclease IV (AID 1708). As to conditions: E. coli endonuclease IV, DNA cleavage fluorescence; series mostly up to 57.1 µM. An outline of the steps: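 2 nM enzyme was preincubated with compounds for 15 min at room temperature in 50 mM Tris-HCl pH 7.5, 50 mM NaCl, 2 mM MgCl2, 1 mM DTT, 0.01% Tween-20. 50 nM THF-abasic TAMRA/BHQ-2 duplex substrate started the reaction.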

Experiment [11] can be described thus: Validation screen for small molecules that induce DNA re-replication in SW480 colon adenocarcinoma cells (AID 504364). The settings on record: DNA re-replication phenotype (high-content imaging); series mostly up to 46.1 µM. An outline of the steps:
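SW480 cells seeded at 250 per well were exposed to compound or DMSO for 48 hr at 37 C, 5% CO2, then stained with Hoechst for 40 min. DNA content per nucleus was imaged (405 nm ex, 500-530 nm em).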

Experiment [12] addresses Voltage-gated inwardly rectifying potassium channel KCNH2 (Homo sapiens) (UniProt Q12809). The experiment can be described thus: qHTS Assay for Small Molecule Inhibitors of the Human hERG Channel Activity (AID 588834).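 Also: top concentration of the series differs between compounds; lower thallium flux fluorescence means stronger hERG block; nearly all actives have a fitted effect of over 50% in size.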 The settings on record: U2OS BacMam hERG, FluxOR thallium flux fluorescence; series mostly up to 46.1 µM. In outline:
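Blockade is seen as reduced FluxOR thallium-flux fluorescence in U2OS cells expressing hERG from a BacMam construct, in Opti-MEM with 2% FCS. Concentration-response data fitted to the Hill equation for AC50.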

Records with an inconclusive call do not appear. Activity calls are given as the source filed them. Calls follow the shape of the dose curve; as a rule, active = well fitted curve in the direction sought with a large enough effect; inconclusive = small, poorly fitted or top-dose-only effect, or another doubt; inactive = no such curve, though single readings can be large; an effect the other way counts as inactive or inconclusive.

Thyrotropin receptor (Homo sapiens), sequence (P16473 whole entry, looked up): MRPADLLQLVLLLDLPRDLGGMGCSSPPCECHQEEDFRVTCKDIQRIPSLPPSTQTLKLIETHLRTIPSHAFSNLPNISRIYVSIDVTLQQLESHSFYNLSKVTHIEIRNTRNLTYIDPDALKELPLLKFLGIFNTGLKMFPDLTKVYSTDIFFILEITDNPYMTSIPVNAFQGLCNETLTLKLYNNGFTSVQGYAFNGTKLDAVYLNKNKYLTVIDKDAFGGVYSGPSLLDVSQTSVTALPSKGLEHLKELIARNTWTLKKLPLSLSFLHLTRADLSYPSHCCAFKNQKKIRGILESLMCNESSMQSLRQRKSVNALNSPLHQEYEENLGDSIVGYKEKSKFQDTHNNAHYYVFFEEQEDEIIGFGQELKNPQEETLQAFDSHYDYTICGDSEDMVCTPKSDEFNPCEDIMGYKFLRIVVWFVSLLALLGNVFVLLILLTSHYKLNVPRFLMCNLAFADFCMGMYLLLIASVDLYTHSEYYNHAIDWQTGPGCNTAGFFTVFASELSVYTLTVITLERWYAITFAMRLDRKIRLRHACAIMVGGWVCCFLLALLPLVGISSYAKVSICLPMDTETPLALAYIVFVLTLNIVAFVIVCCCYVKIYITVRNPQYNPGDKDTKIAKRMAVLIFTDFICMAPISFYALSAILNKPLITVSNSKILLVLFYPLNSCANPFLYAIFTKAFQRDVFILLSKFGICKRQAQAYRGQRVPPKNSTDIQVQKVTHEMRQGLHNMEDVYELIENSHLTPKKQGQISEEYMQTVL
Muscarinic acetylcholine receptor M1 (Rattus norvegicus), sequence (P08482 whole entry, looked up): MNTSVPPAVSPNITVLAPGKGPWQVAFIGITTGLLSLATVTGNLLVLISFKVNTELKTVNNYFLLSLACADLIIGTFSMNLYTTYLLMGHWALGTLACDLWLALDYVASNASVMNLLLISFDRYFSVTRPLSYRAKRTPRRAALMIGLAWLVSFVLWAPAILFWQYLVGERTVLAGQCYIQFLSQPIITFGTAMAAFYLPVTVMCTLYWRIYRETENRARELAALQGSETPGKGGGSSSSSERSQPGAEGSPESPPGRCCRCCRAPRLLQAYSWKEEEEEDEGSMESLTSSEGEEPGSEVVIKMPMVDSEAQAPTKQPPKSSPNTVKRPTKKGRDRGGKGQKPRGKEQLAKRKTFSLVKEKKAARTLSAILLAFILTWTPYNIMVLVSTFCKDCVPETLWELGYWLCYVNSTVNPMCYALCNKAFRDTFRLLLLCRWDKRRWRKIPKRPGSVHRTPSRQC
Tyrosyl-DNA phosphodiesterase 1 (Homo sapiens), sequence (Q9NUW8 whole entry, looked up): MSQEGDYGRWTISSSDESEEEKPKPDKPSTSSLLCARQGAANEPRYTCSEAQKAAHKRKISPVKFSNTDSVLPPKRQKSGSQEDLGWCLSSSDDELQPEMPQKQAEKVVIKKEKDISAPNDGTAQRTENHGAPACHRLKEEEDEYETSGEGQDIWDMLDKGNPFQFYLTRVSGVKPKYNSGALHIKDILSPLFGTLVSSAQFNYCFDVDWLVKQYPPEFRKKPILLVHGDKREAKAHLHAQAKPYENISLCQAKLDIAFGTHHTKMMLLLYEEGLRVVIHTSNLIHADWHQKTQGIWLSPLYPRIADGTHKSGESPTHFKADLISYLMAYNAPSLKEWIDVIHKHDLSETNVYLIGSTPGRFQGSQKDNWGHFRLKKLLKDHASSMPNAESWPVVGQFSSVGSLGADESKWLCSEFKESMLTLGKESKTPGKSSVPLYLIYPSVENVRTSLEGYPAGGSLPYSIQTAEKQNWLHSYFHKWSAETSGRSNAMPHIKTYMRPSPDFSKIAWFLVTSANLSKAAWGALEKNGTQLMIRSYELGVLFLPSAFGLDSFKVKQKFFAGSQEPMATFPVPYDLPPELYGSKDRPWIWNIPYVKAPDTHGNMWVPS
Voltage-gated inwardly rectifying potassium channel KCNH2 (Homo sapiens), sequence (Q12809 whole entry, looked up): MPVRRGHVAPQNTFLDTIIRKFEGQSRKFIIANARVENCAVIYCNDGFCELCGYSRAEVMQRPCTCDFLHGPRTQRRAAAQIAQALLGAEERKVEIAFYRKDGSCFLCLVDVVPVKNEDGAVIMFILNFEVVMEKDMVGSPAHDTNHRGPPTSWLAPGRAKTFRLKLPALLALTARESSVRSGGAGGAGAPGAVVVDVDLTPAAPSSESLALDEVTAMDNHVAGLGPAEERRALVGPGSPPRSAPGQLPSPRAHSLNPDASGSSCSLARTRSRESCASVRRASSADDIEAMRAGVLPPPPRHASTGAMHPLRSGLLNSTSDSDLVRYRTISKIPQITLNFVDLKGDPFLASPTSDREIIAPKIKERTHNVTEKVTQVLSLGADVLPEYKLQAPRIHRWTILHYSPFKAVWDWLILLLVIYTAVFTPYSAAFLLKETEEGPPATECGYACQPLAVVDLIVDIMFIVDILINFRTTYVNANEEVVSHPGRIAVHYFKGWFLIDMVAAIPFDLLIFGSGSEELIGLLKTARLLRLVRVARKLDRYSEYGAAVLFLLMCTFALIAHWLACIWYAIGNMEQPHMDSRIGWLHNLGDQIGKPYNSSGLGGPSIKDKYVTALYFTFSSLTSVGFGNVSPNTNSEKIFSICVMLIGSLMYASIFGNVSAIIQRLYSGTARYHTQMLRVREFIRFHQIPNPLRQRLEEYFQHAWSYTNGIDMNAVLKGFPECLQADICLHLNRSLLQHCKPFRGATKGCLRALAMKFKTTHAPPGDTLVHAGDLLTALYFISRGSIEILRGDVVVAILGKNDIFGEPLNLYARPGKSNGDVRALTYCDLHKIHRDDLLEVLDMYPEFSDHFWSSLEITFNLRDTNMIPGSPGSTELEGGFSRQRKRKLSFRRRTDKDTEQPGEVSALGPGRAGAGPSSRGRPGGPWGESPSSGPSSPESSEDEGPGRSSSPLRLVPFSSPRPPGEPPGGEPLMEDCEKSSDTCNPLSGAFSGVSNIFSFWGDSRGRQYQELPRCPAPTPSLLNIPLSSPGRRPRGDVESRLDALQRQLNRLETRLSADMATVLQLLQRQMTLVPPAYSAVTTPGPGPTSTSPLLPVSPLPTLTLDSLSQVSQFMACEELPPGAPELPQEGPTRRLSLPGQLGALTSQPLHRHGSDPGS

In the case of `Cc1ccccc1-c1cncnc1N(C)Cc1ccco1`, in experiment [1], the Potency was 3160 nM (active).

Take `CCCNC[C@H](O)COc1ccccc1C(=O)CCc1ccccc1`: the Potency is 316 nM (active) in experiment [2]; 891 nM (active) in [3]; 282 nM (active) in experiment [4]; 1120 nM (active) in [5]; 2620 nM (active) in experiment [6]. The outcome in experiment [7] was inactive.

In the case of `COc1ccc2c(c1)c(CC(=O)O)c(C)n2Cc1ccc(F)cc1`, the call in [8], in experiment [10] and in experiment [11] was inactive. The Potency result in experiment [9] and in experiment [12] was “inactive” throughout.
